# PubChem BioAssay AID1159580 (chemical genetic matrix, 2015)
# About 2,000 (36%) of roughly 5,500 compounds were called active. Another 18% or so got no clear call; they are omitted. The list shows a part of the results. Values without a mark were called inactive. Cut-off read from the data, not from the text of the source: active = normalized growth mostly below about 0.91 (no sharp cut-off); inconclusive = no clear call, values can overlap the other calls; inactive = mostly above about 0.92.
# Assay: chemical genetic growth profiling, strain panel (AID 1159580);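 note: tested at 20 µM; growth read once vehicle control cultures reached saturation at 30 °C; 1 = growth at the plate median or of vehicle wells; lower values mean less growth of the strain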
# Details: S. cerevisiae deletion strains, growth OD
compound,measurement,setting,value
C[C@H]1C[C@@H](O)[C@]2(O)[C@@]13CC(=O)OC[C@@]2(C)[C@](C)(O)C(=O)C3,normalized growth,"locus YAL021C, strain ccr4, stronger effect = lower value",1.02
same,normalized growth,"locus YAL026C, strain drs2, stronger effect = lower value",1.04
same,normalized growth,"locus YAL030W, strain snc1, stronger effect = lower value",1.02
same,normalized growth,"locus YBL061C, strain skt5, stronger effect = lower value",1.02
same,normalized growth,"locus YBR009C, strain hhf1, stronger effect = lower value",1.02
same,normalized growth,"locus YBR023C, strain chs3, stronger effect = lower value",1.03
same,normalized growth,"locus YBR171W, strain sec66, stronger effect = lower value",1.03
same,normalized growth,"locus YBR231C, strain swc5, stronger effect = lower value",1.03
same,normalized growth,"locus YBR279W, strain paf1, stronger effect = lower value",1.03
same,normalized growth,"locus YCL011C, strain gbp2, stronger effect = lower value",1.02
same,normalized growth,"locus YCL016C, strain dcc1, stronger effect = lower value",1.02
same,normalized growth,"locus YCL061C, strain MRC1, stronger effect = lower value",1.02
same,normalized growth,"locus YCL069W, strain vba3, stronger effect = lower value",1.02
same,normalized growth,"locus YCR088W, strain abp1, stronger effect = lower value",1.02
same,normalized growth,"locus YDL005C, strain med2, stronger effect = lower value",1.03
same,normalized growth,"locus YDL040C, strain nat1, stronger effect = lower value",1.02
same,normalized growth,"locus YDR001C, strain nth1, stronger effect = lower value",1.02
same,normalized growth,"locus YDR069C, strain doa4, stronger effect = lower value",1.04
same,normalized growth,"locus YDR137W, strain rgp1, stronger effect = lower value",1.03
same,normalized growth,"locus YDR159W, strain sac3, stronger effect = lower value",1.05
same,normalized growth,"locus YDR195W, strain ref2",1.02
same,normalized growth,"locus YDR297W, strain sur2, stronger effect = lower value",1.03
same,normalized growth,"locus YDR334W, strain swr1, stronger effect = lower value",1.03
same,normalized growth,"locus YDR335W, strain msn5, stronger effect = lower value",1.03
same,normalized growth,"locus YDR392W, strain spt3, stronger effect = lower value",0.974
same,normalized growth,"locus YEL003W, strain gim4, stronger effect = lower value",1.04
same,normalized growth,"locus YEL037C, strain rad23, stronger effect = lower value",1.03
same,normalized growth,"locus YEL061C, strain CIN8 (second series), stronger effect = lower value",1.03
same,normalized growth,"locus YER015W, strain faa2, stronger effect = lower value",1.02
same,normalized growth,"locus YER016W, strain bim1, stronger effect = lower value",1.02
same,normalized growth,"locus YER111C, strain swi4, stronger effect = lower value",1.04
same,normalized growth,"locus YER155C, strain BEM2 (second series), stronger effect = lower value",1.05
same,normalized growth,"locus YFR010W, strain ubp6, stronger effect = lower value",1.03
same,normalized growth,"locus YGL167C, strain pmr1, stronger effect = lower value",1.02
same,normalized growth,"locus YGL173C, strain kem1, stronger effect = lower value",1.02
same,normalized growth,"locus YGL227W, strain vid30, stronger effect = lower value",1.03
same,normalized growth,"locus YGL240W, strain doc1, stronger effect = lower value",1.02
same,normalized growth,"locus YGL253W, strain hxk2, stronger effect = lower value",1.03
same,normalized growth,"locus YHR013C, strain ard1, stronger effect = lower value",1.04
same,normalized growth,"locus YHR027C, strain rpn1, stronger effect = lower value",1.02
same,normalized growth,"locus YHR030C, strain SLT2, stronger effect = lower value",1.08
same,normalized growth,"locus YHR079C, strain IRE1, stronger effect = lower value",1.05
same,normalized growth,"locus YHR142W, strain chs7, stronger effect = lower value",1.04
same,normalized growth,"locus YJL092W, strain hpr5, stronger effect = lower value",1.03
same,normalized growth,"locus YJL095W, strain BCK1 (second series), stronger effect = lower value",1.03
same,normalized growth,"locus YJL095W, strain BCK1, stronger effect = lower value",1.05
same,normalized growth,"locus YJL115W, strain asf1, stronger effect = lower value",1.05
same,normalized growth,"locus YJL129C, strain trk1, stronger effect = lower value",1.06
same,normalized growth,"locus YJL154C, strain vps35, stronger effect = lower value",1.01
same,normalized growth,"locus YJL164C, strain tpk1, stronger effect = lower value",1.02
same,normalized growth,"locus YJL166W, strain qcr8, stronger effect = lower value",1.02
same,normalized growth,"locus YJL187C, strain SWE1, stronger effect = lower value",1.02
same,normalized growth,"locus YJR066W, strain TOR1, stronger effect = lower value",0.995
same,normalized growth,"locus YKL160W, strain elf1, stronger effect = lower value",1.02
same,normalized growth,"locus YKR026C, strain gcn3, stronger effect = lower value",1
same,normalized growth,"locus YKR091W, strain srl3, stronger effect = lower value",1.02
same,normalized growth,"locus YLL001W, strain dnm1, stronger effect = lower value",1.02
same,normalized growth,"locus YLL026W, stronger effect = lower value",1.03
same,normalized growth,"locus YLL041C, strain sdh2, stronger effect = lower value",1.02
same,normalized growth,"locus YLR027C, strain aat2, stronger effect = lower value",1.02
same,normalized growth,"locus YLR113W, strain HOG1, stronger effect = lower value",1.07
same,normalized growth,"locus YLR221C, strain rsa3, stronger effect = lower value",1.03
same,normalized growth,"locus YLR258W, strain gsy2, stronger effect = lower value",1.02
same,normalized growth,"locus YLR262C, strain YPT6 (second series), stronger effect = lower value",1.03
same,normalized growth,"locus YLR320W, strain mms22, stronger effect = lower value",1.03
same,normalized growth,"locus YLR342W, strain FKS1, stronger effect = lower value",1.03
same,normalized growth,"locus YLR357W, strain rsc2, stronger effect = lower value",1.07
same,normalized growth,"locus YLR370C, strain arc18, stronger effect = lower value",1.02
same,normalized growth,"locus YLR384C, strain iki3, stronger effect = lower value",1.02
same,normalized growth,"locus YML120C, strain ndi1, stronger effect = lower value",1.01
same,normalized growth,"locus YMR058W, strain fet3, stronger effect = lower value",1.03
same,normalized growth,"locus YMR125W, strain sto1, stronger effect = lower value",1.05
same,normalized growth,"locus YMR129W, stronger effect = lower value",1.02
same,normalized growth,"locus YMR205C, strain PFK2, stronger effect = lower value",1.04
same,normalized growth,"locus YMR231W, strain pep5, stronger effect = lower value",1.03
same,normalized growth,"locus YNL071W, strain lat1, stronger effect = lower value",1.03
same,normalized growth,"locus YNL183C, strain NPR1, stronger effect = lower value",0.984
same,normalized growth,"locus YNL209W, strain ssb2, stronger effect = lower value",1.02
same,normalized growth,"locus YNL248C, strain rpa49, stronger effect = lower value",1.03
same,normalized growth,"locus YNL322C, strain KRE1 (second series), stronger effect = lower value",1.02
same,normalized growth,"locus YNR049C, strain mso1, stronger effect = lower value",1.03
same,normalized growth,"locus YOR001W, strain rrp6, stronger effect = lower value",1.03
same,normalized growth,"locus YOR070C, strain gyp1, stronger effect = lower value",1.02
same,normalized growth,"locus YOR080W, strain dia2, stronger effect = lower value",1.03
same,normalized growth,"locus YOR083W, strain WHI5, stronger effect = lower value",1.01
same,normalized growth,"locus YOR106W, strain vam3, stronger effect = lower value",1.02
same,normalized growth,"locus YOR231W, strain MKK1, stronger effect = lower value",1.06
same,normalized growth,"locus YOR265W, strain rbl2, stronger effect = lower value",1.02
same,normalized growth,"locus YOR270C, strain vph1, stronger effect = lower value",1.09
same,normalized growth,"locus YOR290C, strain snf2, stronger effect = lower value",0.993
same,normalized growth,"locus YPL051W, strain arl3, stronger effect = lower value",1.02
same,normalized growth,"locus YPL078C, strain atp4, stronger effect = lower value",1.03
same,normalized growth,"locus YPL106C, strain sse1, stronger effect = lower value",1.02
same,normalized growth,"locus YPL240C, strain hsp82, stronger effect = lower value",1.03
same,normalized growth,"locus YPL256C, strain CLN2, stronger effect = lower value",1.05
Cc1nc(-c2ccc(-c3ccc(C(=O)N4CCc5cc6c(cc54)C4(CCN(C)CC4)CO6)cc3)c(C)c2)no1,normalized growth,"locus YAL040C, strain CLN3, stronger effect = lower value",0.967
same,normalized growth,"locus YCL061C, strain MRC1 (second series), stronger effect = lower value",0.902 (active)
same,normalized growth,"locus YDR363W, strain ESC2, stronger effect = lower value",0.991
same,normalized growth,"locus YER002W, strain NOP16, stronger effect = lower value",0.991
same,normalized growth,"locus YJR075W, strain HOC1, stronger effect = lower value",0.898 (active)
same,normalized growth,"locus YMR263W, strain SAP30, stronger effect = lower value",1
same,normalized growth,"locus YNL175C, strain NOP13, stronger effect = lower value",0.964
same,normalized growth,"locus YNL197C, strain WHI3, stronger effect = lower value",0.989
same,normalized growth,"locus YNL224C, strain SQS1, stronger effect = lower value",0.961
same,normalized growth,"locus YNL322C, strain KRE1, stronger effect = lower value",0.64 (active)
same,normalized growth,"locus YOR083W, strain WHI5 (second series), stronger effect = lower value",0.677 (active)
same,normalized growth,"locus YPL055C, strain LGE1, stronger effect = lower value",1.04
same,normalized growth,"locus YPL241C, strain CIN2, stronger effect = lower value",0.907 (active)
